Measured values from PubChem BioAssay.

Tests used:
[1] = tested on: Human papillomavirus type 1a protein E7 (residues 44-93); assay: small molecules binding HPV E7 44-93 – biochemical, small-molecule microarray, residues 44-93, 635 nm fluorescence, primary screen (AID 1108); details: fluorescence 635 nm, higher = more signal;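 further: E7 fragment applied at 1 µg/mL in TBST for 1 h at 4 C; score combines spot fluorescence with its signal to noise ratio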
[2] = hepatitis C replication reporter changes, two-sided – Huh7 cells, luciferase reporter, HCV replication inhibitor project, primary screen (AID 1109); details: Huh7 HCV replicon luciferase reporter, 48 h; higher = more signal;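 further: huh7 hepatoma cells harbouring a luciferase neomycin HCV replicon reporter; luciferase luminescence as measure of HCV replicon replication; test concentration not given here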
[3] = molecular target: Left-right determination factor 2 (Homo sapiens) (UniProt O00292); assay: small molecules binding LEFTY2 protein – biochemical, small-molecule microarray, 635 nm fluorescence scan, primary screen (AID 1110); details: higher = more signal
Sequence of Left-right determination factor 2 (Homo sapiens) (O00292 whole entry, looked up): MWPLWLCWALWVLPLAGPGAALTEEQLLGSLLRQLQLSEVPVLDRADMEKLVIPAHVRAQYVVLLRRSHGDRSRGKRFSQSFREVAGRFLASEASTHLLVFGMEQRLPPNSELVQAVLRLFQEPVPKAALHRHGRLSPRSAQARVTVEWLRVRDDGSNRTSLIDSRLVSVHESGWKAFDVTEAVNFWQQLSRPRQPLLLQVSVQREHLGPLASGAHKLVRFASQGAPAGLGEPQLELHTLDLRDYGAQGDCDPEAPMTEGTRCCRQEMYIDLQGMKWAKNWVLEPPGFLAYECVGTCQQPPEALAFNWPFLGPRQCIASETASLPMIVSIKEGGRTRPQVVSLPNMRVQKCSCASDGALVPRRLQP

[4] = molecular target: Calmodulin-1 (Homo sapiens) (UniProt P0DP23); assay: small molecules binding calmodulin-1 with EGTA – biochemical, small-molecule microarray, Cy5-labelled CALM1, profiling panel (AID 1111); details: Cy5-CALM1 binding fluorescence, higher = more signal;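 further: labelled calmodulin applied in Tris saline Tween buffer holding calcium plus EGTA and DTT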
[5] = molecular target: Calmodulin-1 (Homo sapiens) (UniProt P0DP23); assay: small molecules binding Ca-loaded calmodulin-1 – biochemical, small-molecule microarray, Cy5-labelled CALM1, plus calcium, artefact control for SMM control-protein annotation, profiling panel (AID 1112); details: Cy5-CALM1 binding fluorescence, higher = more signal;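 further: score merges spot fluorescence with signal to noise from triplicate slides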
[6] = probe aWnt5a binding to arrayed compounds – biochemical, biotinylated probe, 635/667 nm fluorescence, primary screen (AID 1113); details: small-molecule microarray, higher = more signal;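 further: score merges 667 nm fluorescence intensity with signal-to-noise per printed feature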
[7] = probe aShh binding to arrayed compounds – biochemical, biotinylated probe, 635/667 nm fluorescence, primary screen (AID 1114); details: small-molecule microarray, higher = more signal;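 further: probe is biotin-labelled aShh protein from a stem cell growth factor screen; measures binding of labelled protein to compounds printed on the slide; score merges feature fluorescence at 667 nm with signal-to-noise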
[8] = probe aNog binding to arrayed compounds – biochemical, biotinylated probe, 635/667 nm fluorescence, primary screen (AID 1115); details: small-molecule microarray, higher = more signal;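 further: probe is biotinylated aNog protein used at 0.15 µg/mL for 1 h at 4 C; z-score combines 667 nm fluorescence of each spot with its signal to noise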
[9] = molecular target: Torsin-1A-interacting protein 1 (Homo sapiens) (UniProt Q5JTV8); assay: compound microarray binding of lysate hLAP1 – cell lysate, small-molecule microarray, COS7 lysate, 635/667 nm fluorescence, primary screen (AID 1116); details: 635 nm fluorescence, higher = more signal
Sequence of Torsin-1A-interacting protein 1 (Homo sapiens) (Q5JTV8 whole entry, looked up): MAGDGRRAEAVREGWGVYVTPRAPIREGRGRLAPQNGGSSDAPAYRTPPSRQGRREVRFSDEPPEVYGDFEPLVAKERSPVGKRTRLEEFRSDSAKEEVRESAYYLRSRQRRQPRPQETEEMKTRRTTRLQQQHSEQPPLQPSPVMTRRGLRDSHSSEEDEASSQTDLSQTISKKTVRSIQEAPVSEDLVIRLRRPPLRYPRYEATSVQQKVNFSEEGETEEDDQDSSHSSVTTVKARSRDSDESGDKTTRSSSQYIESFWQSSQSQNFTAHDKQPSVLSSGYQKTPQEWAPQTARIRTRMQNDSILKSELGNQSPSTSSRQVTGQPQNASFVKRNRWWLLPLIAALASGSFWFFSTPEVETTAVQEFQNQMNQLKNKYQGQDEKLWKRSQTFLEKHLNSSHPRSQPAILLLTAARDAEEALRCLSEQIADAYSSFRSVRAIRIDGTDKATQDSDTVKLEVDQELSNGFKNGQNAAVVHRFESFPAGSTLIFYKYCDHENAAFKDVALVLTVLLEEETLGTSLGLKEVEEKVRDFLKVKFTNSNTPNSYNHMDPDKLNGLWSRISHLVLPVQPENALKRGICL

[10] = molecular target: Alpha-bungarotoxin (Bungarus multicinctus) (UniProt P60615); assay: compounds binding labelled alpha-BTX control protein – biochemical, small-molecule microarray, Alexa647 label, 635/667 nm fluorescence, artefact control for SMM control protein annotation, profiling panel (AID 1117); details: alpha-BTX-A647 binding fluorescence, higher = more signal
Sequence of Alpha-bungarotoxin (Bungarus multicinctus) (P60615 whole entry, looked up): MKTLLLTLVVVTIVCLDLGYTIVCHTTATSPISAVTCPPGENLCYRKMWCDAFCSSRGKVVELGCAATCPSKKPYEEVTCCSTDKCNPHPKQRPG

Compound	composite z-score [1]	z-score [2]	composite z-score [3]	composite z-score [4]	composite z-score [5]	composite z-score [6]	composite z-score [7]	composite z-score [8]	composite z-score [9]	composite z-score [10]
C[C@@H](c1ccccc1)N1C(=O)[C@H]2[C@H]3[C@H](O)[C@H](O)CC(=NNC(=O)OCc4ccccc4)[C@@H]3CC[C@H]2C1=O	-0.347	-1.01	1.17	-1.16	-1.94	-0.158	0.0062	-0.545	-0.043	-0.716
CCOC(=O)[C@H](CC(C)C)NC(=O)CCC1CC(OC(=O)NCc2ccc3c(c2)OCO3)CC2(CCCC(COC(=O)NCCOC)O2)O1 (stereo not given in full)	0.522	-0.322	0.249	0.221	-0.491	-0.0792	-0.2	-0.0615	0.956	1.05
CCc1cc2c(nc1CC)CCN(CCC(C)=NOCC[C@@H]1C=C[C@H](OC(C)=O)[C@@H](COC(C)=O)O1)C2	1.11	-0.879	0.879	-0.307	-1.2	0.0209	-0.167	-0.4	1.01	0.147
CC(C)[C@@H](OCc1ccccc1)[C@H](C)CON=C1[C@H]2CCn3c(=O)n(-c4ccccc4)c(=O)n3[C@H]2[C@H](O)[C@@H]2O[C@H]12	0.416	-4.23	0.677	-0.404	-0.366	-0.147	-0.134	-0.124	-0.005	0.251
CC(CCN1CCc2nc(-c3ccccc3)c(-c3ccccc3)cc2C1)=NO[C@@H](C)c1cc(-c2c(C)cc(C)cc2C)no1	-0.324	-1.47	-0.372	0.445	-0.0323	-0.256	-0.428	-0.0211	-0.0029	1.33
CCOC(=O)NN=C1C[C@@H](O)[C@@H](O)[C@@H]2[C@@H]3C(=O)N(CC)C(=O)[C@@H]3CC[C@H]12	-0.307	0.276	0.346	-0.317	-0.325	-0.176	-0.0813	-0.244	0.0626	-0.113
COC(=O)CC=C[C@@H](C)[C@@H](C=NOC[C@@H](O)COCc1ccco1)NS(=O)(=O)c1ccc(C)cc1	-1.24	-0.42	1.04	-2.79	-2.64	-0.166	-0.162	-0.252	-0.435	-0.672
C[C@@H]1CC[C@H]2C(=O)N3[C@@H](CC[C@@H](C)[C@@H]3c3ccc(Br)cc3)C(=O)N2[C@H]1c1ccc(Br)cc1	-0.0146	-1.82	0.31	-0.209	-0.188	-0.105	-0.138	-0.113	0.08	0.371
CCN1C(C)=C(C(=O)OC)[C@@H](c2ccccc2)N2C(=O)[C@](O)(C(=O)OC)CC(C(C)=O)=C12	0.285	0.308	0.784	-0.232	-0.604	-0.0037	-0.179	0.0511	0.455	0.371
CO[C@@H]1COC(=O)CC=C[C@H](C)[C@H](OC)COC(=O)[C@@H]2CCCN2C(=O)CC=C[C@H]1C	-0.496	-0.733	1.31	-0.86	-1.38	-0.113	0.0328	-0.195	-0.041	-0.324
CC(CCN1CCCCc2nc(C)c(C)cc21)=NOC[C@@H](O)[C@H]1O[C@@H]2OC(C)(C)O[C@@H]2[C@H]1O	-0.902	0.0388	1.39	-0.554	-1.3	-0.124	-0.0626	0.0254	-0.219	0.969
CCCNC(=O)OC[C@H]1O[C@H](CCON=C2c3cc(OC)ccc3O[C@H](c3cccc(OC)c3)[C@H]2O)C=C[C@@H]1Oc1ccc(OC)cc1	0.523	-3.02	0.322	0.571	0.0967	-0.187	-0.0035	-0.239	1.28	1.2
CO[C@H]1COC(=O)CCC[C@H](C)[C@@H](OC)COC(=O)CC=C[C@@H]1C	-0.431	-1.63	0.966	-0.946	-1.1	-0.191	-0.0248	-0.267	0.387	0.0355
CC(=O)OC[C@H]1O[C@H](CC=NOC[C@@H](O)[C@H]2O[C@@H]3OC(C)(C)O[C@@H]3[C@H]2O)C=C[C@@H]1OC(C)=O	0.836	-0.041	0.439	0.699	0.249	-0.0735	0.179	-0.189	0.51	1.32
CCOC(=O)CCN1C(=O)[C@H]2[C@H]3[C@H](O)[C@H](O)CC(=NNC(=O)OCC)[C@H]3CC[C@H]2C1=O	-0.0248	-2.37	0.679	-0.842	-1.67	-0.1	-0.0626	0.121	-0.0184	-0.798
C[C@@H]1CC[C@H]2C(=O)OC(Cc3ccccc3)CN2[C@H]1c1ccc(Br)cc1 (stereo not given in full)	0.911	0.161	0.34	-0.241	-0.536	-0.228	-0.0146	0.105	0.781	0.599
O=C1C2=CC[C@H]3C(=O)N(C[C@@H]4CCCO4)C(=O)[C@H]3[C@H]2[C@H](O)[C@@H]2O[C@H]12	0.0207	-4.56	0.153	-0.248	-1.13	-0.219	0.0121	-0.158	0.518	0.395

Compound	composite z-score [1]	z-score [2]	composite z-score [3]	composite z-score [4]	composite z-score [5]	composite z-score [6]	composite z-score [7]	composite z-score [8]	composite z-score [9]	composite z-score [10]
O=C(NCCC[N+]1=CC=NC1c1ccccc1)N1CCCc2nc(-c3ccc(Br)cc3)ccc21 (stereo not given)	0.107	-3.49	0.498	0.626	0.0894	-0.0145	0.0141	0.0481	0.0439	-0.436
COc1ccc(OC[C@H]2CN3[C@@H](CC[C@@H](C)[C@@H]3c3ccc(Br)cc3)C(=O)O2)cc1	0.191	-0.757	0.579	-0.146	-0.855	-0.176	-0.221	0.0121	0.5	0.641
COC(=O)[C@@H]1CC[C@H](C)[C@@H](c2ccc(C)cc2)N1C(=O)c1ccc(C=NOC[C@H]2O[C@H](c3ccccc3)C=C[C@@H]2Oc2ccc(OC)cc2)cc1	0.404	-0.739	0.35	-0.156	-0.551	0.0104	-0.234	0.0498	1.18	0.304
O=C1C2=CC[C@H]3C(=O)N(c4ccc(F)cc4F)C(=O)[C@H]3[C@H]2[C@H](O)[C@@H]2O[C@H]12	0.356	-0.155	0.662	-0.232	-0.773	-0.206	-0.352	-0.553	0.335	0.455
COC(=O)[C@@H]1CC[C@H](C)[C@@H](c2ccc(Br)cc2)N1	-1.28	-0.178	0.0281	-0.0261	0.394	0.0375	0.261	0.101	0.488	0.234
CON(C)C(=O)c1nnc2c(n1)[nH]c1ccccc12	-0.186	2.27	0.414	-0.15	-0.229	-0.148	-0.23	-0.33	2.14	0.573
COCC#Cc1ccc([C@@H]2N[C@H](C(=O)O)CC[C@H]2C)cc1	-0.216	0.958	0.794	-0.292	0	-0.224	-0.117	-0.186	-0.416	0.0645
CCOC(=O)[C@H](CC(C)C)NC(=O)CCC1CC(OC(=O)NCCc2ccc(F)cc2)CC2(CCCC(COC(=O)NCCOC)O2)O1 (stereo not given in full)	1.34	-0.694	1.12	0.217	-0.119	-0.176	-0.0769	-0.438	0.461	0.411
CC(C)=NO[C@@H](C)c1cn([C@H](CO)Cc2ccccc2)nn1	0.833	1.13	0.802	-0.03	-0.408	0.0044	-0.0794	-0.35	0.541	0.392
O=C1CCCC=C1C(O)C1CCCCC1 (stereo not given)	-0.64	0.108	-0.0231	-0.583	-0.389	0.0088	-0.186	-0.134	-0.207	-0.268
O=C(NN=C1C[C@@H](O)[C@@H](O)[C@@H]2[C@@H]3C(=O)N(Cc4ccc5c(c4)OCO5)C(=O)[C@@H]3CC[C@@H]12)OCc1ccccc1	-0.189	-1.39	0.0764	-0.114	-0.103	-0.176	0.227	-0.0498	0.739	0.26
COC(OC)[C@@H](C)[C@H](OC)[C@@H](C)[C@H](OC)c1ccccc1	-0.567	0.928	0.4	-1.15	-0.647	-0.225	-0.273	0.108	0.0678	-0.0469
CC(C)C(=O)N[C@H]1CCCN1C(=O)C=Cc1ccccc1	0.531	-0.206	0.681	-0.266	-0.306	0.0495	0.3	0.254	0.289	0.0359
CC[C@@H](c1ccccc1)n1c(=O)n2n(c1=O)[C@H]1[C@H](O)[C@@H]3O[C@@H]3C(=NOCc3ccccc3)[C@H]1CC2	0.502	-4.13	0.244	0.207	-0.258	-0.107	-0.0146	-0.0606	-0.0058	0.919
CCOC(=O)[C@H](CC(C)C)NC(=O)CCC1CC(OC(=O)NCc2ccc3c(c2)OCO3)CC2(CCCC(COC(=O)NCCC(C)C)O2)O1 (stereo not given in full)	-0.527	0.752	0.0162	-0.344	-0.365	-0.184	-0.283	-0.295	0.0461	0.0789
C#CCCCON=C1[C@H]2CCn3c(=O)n([C@@H](CC)c4ccccc4)c(=O)n3[C@H]2[C@H](O)[C@@H]2O[C@H]12	-0.194	-3.43	0.0878	-0.184	-0.483	-0.0799	-0.0295	-0.35	-0.0356	-0.151
